Screening data from PubChem.
TRHR agonist = TRH receptor (human) agonism | TRHR cells, calcium flux fluo-8, FDSS agonist mode | activation, % at 2 µM | hit rate 0.18% among 360,000; in the data active means activation above about 30%; further: 0% is about no effect
Target sequence (P34981 whole entry, looked up): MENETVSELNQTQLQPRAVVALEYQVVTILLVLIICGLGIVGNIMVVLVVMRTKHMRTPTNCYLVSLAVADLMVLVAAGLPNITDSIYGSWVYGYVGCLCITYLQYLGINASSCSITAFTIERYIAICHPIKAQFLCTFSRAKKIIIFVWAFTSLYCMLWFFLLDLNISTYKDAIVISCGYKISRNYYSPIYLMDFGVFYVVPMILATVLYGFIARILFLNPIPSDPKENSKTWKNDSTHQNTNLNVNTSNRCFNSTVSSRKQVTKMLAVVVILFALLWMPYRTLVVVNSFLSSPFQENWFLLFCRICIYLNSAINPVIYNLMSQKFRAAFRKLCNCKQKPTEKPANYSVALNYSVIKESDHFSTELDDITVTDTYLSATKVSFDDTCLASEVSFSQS
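Steps: seed TRHR cells overnight; add fluo-8 no-wash Ca dye, RT 30 min–1.5 h; record 10 s baseline; pin-transfer compounds; monitor fluorescence 1 cycle/s for the agonist window. Calcium increases flag candidate agonists.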
CBFb RUNX1 block = inhibitors of human CBF-beta and RUNX1 interaction | AlphaScreen CBFb-His/RUNX1-biotin binding, biochemical | Potency, µM (top dose mostly 59.8 µM), without a hit: at the top dose activity, negative = inhibition, hits mostly inhibitors | 230,000 tested, under 10 active | AID 1477; further: % of control where 0% means no effect
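Proteins preincubated together for 20 min at RT before compound addition; 15 min later, nickel and streptavidin beads were added and left 90 min prior to AlphaScreen measurement.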
IL-2 act = activates IL-2 in a cell-based reporter assay; IL-2 activation reporter assay, cell-based qHTS; stimulated with anti-CD3/CD4/CD28 beads; in transgenic mouse T cells; activation, % (series mostly up to about 46 µM); hit rate 0.065% among 360,000; AID 652025; in the data active means activation above about 50%; inconclusive means mostly about 30% to 49%; further: 0% is about no effect
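Unstimulated transgenic mouse T cells; 60-min compound exposure; bead-based TCR/CD4/CD28 stimulation; 18 h culture, 37 degrees C; dual fluorescence (EGFP, DsRed) plate cytometry.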
TRHR PAM = TRH receptor (human) allosteric enhancement; P34981; hit rate 0.66% among 360,000; TRHR cells, fluo-8 calcium fluorescence, EC20 TRH enhancement; AID 493056; enhancement, % at 2 µM; in the data active means enhancement above about 30%; further: 0% is about no effect
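TRHR-expressing cells loaded with fluo-8 calcium dye were read kinetically (ex 480/em 530) during compound addition, then stimulated with an EC20 of TRH (10 nM final). Enhancement of the Gq-mediated intracellular calcium response was scored.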
MBNL1 CUG block = blocks human MBNL1 binding to CUG repeat RNA. Potency, µM (titrated, usually from 57.5 µM), without a hit: at the highest dose activity change, negative = inhibition, usual class: inhibitors. hit rate 0.036% among 280,000. Q9NR56. TR-FRET MBNL1-His/biotin-(CUG)12 binding, 665/545 ratio; active means well fitted inhibition curve with a large enough effect in the signal ratio, with a control signal flat, not every such curve was filed as active; inconclusive means small, poorly fitted or top-dose-only effect, or effect the other way, or a change in a side signal; inactive means no such curve, though single readings can be large or run the other way; the % refers to the signal ratio; further: potency means the concentration at half of the fitted maximal effect; on the % scale 0 is the no-effect control and ±100 the full control effect
Target sequence (Q9NR56 whole entry, looked up): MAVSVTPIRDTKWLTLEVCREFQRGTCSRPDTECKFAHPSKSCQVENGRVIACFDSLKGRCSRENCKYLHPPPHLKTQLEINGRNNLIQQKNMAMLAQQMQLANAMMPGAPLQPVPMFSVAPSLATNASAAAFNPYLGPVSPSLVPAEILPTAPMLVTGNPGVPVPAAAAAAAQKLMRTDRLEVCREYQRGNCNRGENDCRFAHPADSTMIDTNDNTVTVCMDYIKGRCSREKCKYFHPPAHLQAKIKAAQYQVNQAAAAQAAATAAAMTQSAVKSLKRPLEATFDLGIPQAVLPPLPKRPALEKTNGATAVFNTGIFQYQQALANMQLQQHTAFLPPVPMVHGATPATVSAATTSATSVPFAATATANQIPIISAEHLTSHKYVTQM
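TR-FRET between His-tagged MBNL1 and biotin-(CUG)12 RNA, detected with Tb anti-His antibody (0.055 ng/ul) and streptavidin-XL665 (5 nM), 60 min at room temperature. Compounds titrated 92 nM to 58 uM; 665/545 nm ratio normalized to buffer and complex controls.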
Epigenetic reg = epigenetic control regulation, reporter derepression; Potency, µM (doses to about 53.9 µM), for inactives: top-dose GFP activation, most hits filed as activators; hit rate 0.2% among 280,000; murine LDR cells, GFP reporter derepression, 30 h; further: potency means the concentration at half of the fitted maximal effect; % of control where 0% means no effect; nearly all actives have a fitted effect of over 60% in size
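In this reporter-derepression format, murine cells bearing a silenced integrated CMV-GFP locus incubate with test compound (30 h, 37 C), then are washed and imaged; fluorescent objects of 20–120 um count as induced cells.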
* hit, by the source's call; ? = inconclusive; / = not tested or not shown; ! = not confirmed by another sample; [ ] = another dose, or the depositor's remark. Shown are actives, neighbours in structure and some others; about 0.88% of the full set was active somewhere. Unless noted, the call rests on the fitted dose curve; in most records, active means well fitted curve in the direction sought with a large enough effect; inconclusive means small, poorly fitted or top-dose-only effect, or another doubt; inactive means no such curve, though single readings can be large; an effect the other way counts as inactive or inconclusive.

SMILES	TRHR agonist	CBFb RUNX1 block	IL-2 act	TRHR PAM	MBNL1 CUG block	Epigenetic reg
CCN(CC)c1ccc(/C=C2\SC(=O)N(C(C)C)C2=O)o1	13.2	4.0%	0.7	-3.0	-4.9%	7.08µM*
COc1cc(-c2cc(-c3nnco3)c3ccccc3n2)cc(OC)c1OC	-1.2	9.2%	-1.4	-1.2	17.4%	-0.1%
Cc1cccc(CCN2C(Nc3ccccc3)=NC[C@@H]2CC(C)C)c1	40.7*	/	-0.3	-24.5	/	/
CCc1c(C(=O)NCc2ccccc2Cl)[nH]c(C)c1C(C)=O	0.3	3.1%	-0.1	-0.7	-8.9%	-0.1%
COC(=O)c1ccc(Cl)c(-c2ccc(/C=N/NC(=O)Nc3ccccc3)o2)c1	0.2	-1.4%	-0.4	31.0*	?	0.2%
Cc1ccc(OCCN2CCCC2)cc1	0.0	/	0.1	33.0*	-5.9%	/
O=C(Nc1cnn(Cc2ccc(Cl)cc2Cl)c1)c1noc2c1CCc1ccccc1-2	35.3*	/	/	5.1	/	-1.8%
COc1ccccc1N1C(=O)C2C(C(=O)c3ccccc3)=NN(c3ccc(C)cc3)C2C1=O (stereo unspecified)	31.0*	?	1.2	-1.1	15.3%	5.4%
Cc1ccc(-n2ncc(C(=O)NCc3ccco3)c2C2CCN(C(=O)OC(C)(C)C)CC2)cc1	0.1	/	/	-1.0	/	-0.4%
COc1ccc(C)cc1NC(=O)C1CCCN(S(=O)(=O)c2ccc3[nH]c(=O)ccc3c2)C1 (stereo unspecified)	-1.0	/	-1.4	46.8*!	4.8%	1.3%
COc1ccc([N+](=O)[O-])cc1C(=O)C(=O)c1ccccc1	-0.7	/	-0.1	32.7*	?	/
N#Cc1nc(Nc2cccc(Br)c2)nc(NC2CCCC2)n1	-1.1	/	/	-4.2	/	/
COc1ccc(-n2[nH]c(C)cc2=O)cc1	0.2	-6.4%	-0.6	32.6*	-6.8%	-1.7%
NC(=O)C1CCN(c2ncnc3c2cnn3-c2cccc(Cl)c2)CC1	0.3	/	/	6.6	/	-0.7%
COc1cccc(C2CC(C(F)(F)F)n3ncc(C(=O)NCc4ccco4)c3N2)c1 (stereo unspecified)	-1.5	-7.6%	-0.1	32.0*	-3.7%	-1.0%
CCn1cc(Cl)c(C(=O)Nc2ccc3c(c2)OCCO3)n1	-0.1	-0.4%	1.2	37.5*	-3.8%	-0.2%
CC(=O)N1CCc2c(sc(NC(=O)c3ccc([N+](=O)[O-])o3)c2C#N)C1	-0.1	6.0%	0.2	1.7	?	11.2µM*
Cc1c(Br)cc(F)c([S+](=O)([O-])N2CCN([S+](=O)([O-])c3ccc4c(c3)OCCO4)CC2)c1F	1.2	/	/	-2.0	/	/
CN(C)c1ccc(-c2nc(-c3cc4cc(Cl)ccc4oc3=O)cs2)cc1	0.4	/	/	3.8	/	-1.3%
O=C(Cn1cc(CNC(=O)c2ccccc2)nn1)Nc1cc(C(F)(F)F)ccc1Cl	-3.0	/	/	1.8	/	/
COc1ccc(-n2nc3c(c2NC(=O)C(=O)N2CCN(C)CC2)CSC3)cc1	0.2	/	/	43.2*	/	1.1%
CN(C)c1ccc(/C=N/NC(=O)c2ccccn2)cc1	0.3	1.5%	-1.8	10.3	?	1.2%
CCOc1ccc(C(=O)c2cn(Cc3ccccc3)c3c(F)cc(F)cc3c2=O)cc1	-0.6	/	/	33.5*	/	-0.3%
CCN(CC)CCCN(Cc1cc2cc3c(cc2[nH]c1=O)OCCO3)C(=O)Nc1ccc(F)cc1	-0.8	?	11.7	32.0*	-26.1%	-10.1%
COc1ccc(-c2noc(-c3ccc(N4CCCCC4C)c([N+](=O)[O-])c3)n2)cc1OC (stereo unspecified)	0.2	/	/	-4.8	/	4.5%
SMILES	TRHR agonist	CBFb RUNX1 block	IL-2 act	TRHR PAM	MBNL1 CUG block	Epigenetic reg
CCCCn1c(=O)c(CCC(=O)OCC(=O)NC(=O)NCCOC)nc2ccccc21	-0.2	5.7%	0.0	-1.2	/	-2.2%
CN(C)c1ccc(/C=C2\SC(=S)N(Nc3ncc(C(F)(F)F)cc3Cl)C2=O)cc1	79.8*	-15.2%	19.6	27.3	4.3%	14.1µM*
COCCN(CCOC)C(=O)c1cc2c(=O)n3ccccc3nc2n1C	-0.5	/	/	-5.0	/	1.4%
N=c1oc2c3c4c(cc2cc1C(=O)Nc1ccccc1)CCCN4CCC3	93.5*	?	8.3	-16.4	?	0.282µM*
COc1ccc(NC(=O)Cn2c(=O)oc3cc(S(=O)(=O)N4CCCCC4C)ccc32)cc1 (stereo unspecified)	0.0	/	/	0.4	/	-0.2%
COc1nc2c(s1)C(=O)NCCC2	0.3	5.5%	-1.4	-2.8	-8.5%	0.9%
C[C@H]1Cc2c(-c3ccccc3)nc3c(c2CO1)CN(C(=O)NCc1ccco1)CC3	/	5.1%[13.1 µM]	/	/	/	/
CCOC(=O)CCC(NC(=O)CCCC(=O)NC(CCC(=O)OCC)C(=O)OCC)C(=O)OCC (stereo unspecified)	0.5	-5.9%	-0.1	0.5	?	-1.1%
CN(C)c1ccc(/C=C2\C(=N)N3N=C(CC(=O)N4CCCC4)SC3=NC2=O)cc1Br	0.7	/	0.3	-6.3	4.2%	/
COC(=O)C/C=C\[C@@H](C)[C@@H](/C=N\O[C@@H](C)CN1CCCc2nc(C)c(C)cc21)OC	/	9.4%[13.1 µM]	/	/	/	0.0%[10.1 µM]
CCCCCCN1C=CC(=C/C=C(\C#N)C(=O)OCC)C=C1	165.1*	-18.9%	0.9	31.3*	?	10µM*
OCCCc1nc2n(n1)C(c1ccccc1)C=C(c1ccc(F)cc1)N2 (stereo unspecified)	-0.8	0.4%	-3.2	-3.7	12.4%	-0.8%
CCCN(Cc1cccs1)C(=O)Nc1ccc(Br)cc1F	-1.0	/	/	4.8	/	-1.7%
Cc1ccc(C(=O)NNC(=S)NC(=O)c2ccc(Cl)cc2Cl)cc1	32.2*	-18.2%	0.1	-7.8	-0.1%	2.9%
O=C(C1=NN(c2ccccc2)C2C(=O)N(c3cccc(Cl)c3)C(=O)C12)c1ccccc1 (stereo unspecified)	41.2*	?	-2.3	6.6	2.8%	1.0%
Cc1c(C(=O)NCc2ccc(F)cc2)oc2ccc(S(=O)(=O)N3CCCCC3)cc12	0.5	/	/	2.5	/	3.0%
COC(=O)C(C(=O)OC)C(C(C)C)C(C(=O)OC)C(=O)OC	0.4	4.1%	-2.3	39.8*	?	0.0%
CC1=C(C(=O)N2CCN(c3ccc(Cl)cc3)CC2)C2(CCC(C)CC2)OC1=O (stereo unspecified)	-0.5	/	/	50.5*	/	-1.1%
Oc1[nH]c2ccccc2c1N=Nc1ccccn1	/	/	1.9	/	/	/
CCn1c(=O)c(C(=O)NNC(=O)c2ccccc2F)c(O)c2ccccc21	42.9*	/	0.0	-8.1	-3.6%	/
Cc1ccc(NC(=S)N(CCN2CCOCC2)Cc2cc3cc4c(cc3[nH]c2=O)OCCO4)cc1	-0.2	11.0%	-0.1	7.6	-7.2%	0.0%
CCN1C(=O)/C(=C2/Sc3ccccc3N2CC)SC1=S	0.4	/	7.7	0.6	38.9%	/
O=C1CN(C(=O)Nc2ccccc2Cl)C(c2ccccc2)c2c(sc3c2CCCC3)N1 (stereo unspecified)	-0.3	/	/	-2.3	/	-4.2%
CCCn1c(CN2CCN(c3ccc(OC)cc3)CC2)nc2c1c(=O)[nH]c(=O)n2C	-1.1	/	/	7.0	/	-4.0%
